Screens as filed in PubChem BioAssay.
nsP2pro primary = CHIKV nsP2 protease inhibition, primary qHTS | Q8JUX6 | FRET peptide cleavage, nsP2pro, fluorescence 1 h | Potency, µM (top dose mostly 24.9 µM), for the others: at the top dose activity change, negative = inhibition, hits mostly inhibitors | hit rate 1.1% among 31,000; further: nearly all actives have a fitted effect of over 60% in size
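FRET cleavage of 2.5 uM peptide 2 by 150 nM CHIKV protease domain at pH 8.0 (Tris, Tween 20). Compounds at 7 concentrations (up to 25 uM) preincubated 15 min. Fluorescence read after 1 h at room temperature.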
nsP2 cell sec = inhibits CHIKV nsP2 protease in cells; Potency, µM (highest dose often 51.1 µM), for inactives: at the top dose activity change, negative = inhibition, usual class: inhibitors; hit rate 10% among 450; shares compounds with nsP2pro primary; cell-based CHIKV nsP2 protease reporter assay; AID 1964100; further: nearly all actives have a fitted effect of over 70% in size
Target sequence (Q8JUX6 220-798 limits assumed): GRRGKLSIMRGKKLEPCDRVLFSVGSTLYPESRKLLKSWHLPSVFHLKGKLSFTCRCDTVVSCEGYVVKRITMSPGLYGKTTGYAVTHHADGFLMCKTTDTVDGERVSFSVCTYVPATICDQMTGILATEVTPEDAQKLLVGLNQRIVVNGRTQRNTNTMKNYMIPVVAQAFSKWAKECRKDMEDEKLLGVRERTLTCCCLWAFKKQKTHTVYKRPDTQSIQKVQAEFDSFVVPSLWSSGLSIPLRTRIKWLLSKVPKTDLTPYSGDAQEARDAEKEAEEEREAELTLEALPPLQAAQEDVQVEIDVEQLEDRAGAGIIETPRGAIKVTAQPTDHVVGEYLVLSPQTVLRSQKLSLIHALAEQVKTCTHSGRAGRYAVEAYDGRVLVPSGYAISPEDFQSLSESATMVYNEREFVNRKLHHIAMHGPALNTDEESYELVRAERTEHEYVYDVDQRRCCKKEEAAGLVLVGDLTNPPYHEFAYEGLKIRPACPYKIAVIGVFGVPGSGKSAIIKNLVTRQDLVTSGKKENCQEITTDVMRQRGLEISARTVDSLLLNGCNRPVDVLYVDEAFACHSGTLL
NSP2 full ctr = selectivity test for CHIKV nsP2 protease inhibitors: full-length NSP2; Potency, µM (series often up to 50.7 µM), without a hit: at the highest dose activity change, negative = inhibition, usual class: inhibitors; Full-length CHIKV NSP2 protease enzymatic counterscreen; shares compounds with nsP2pro primary; AID 1964101; hit rate 39% among 410; further: nearly all actives have a fitted effect of over 65% in size
Furin counterscr = selectivity counter-screen for CHIKV nsP2 protease inhibitors: human furin. Recombinant human furin enzymatic counterscreen, fluorogenic substrate. Potency, µM (series often up to 50.6 µM), without a hit: top-dose activity change, negative = inhibition, hits mostly inhibitors. shares compounds with nsP2pro primary. hit rate 6% among 410
nsP2 NS23 pep = nsP2pro inhibition on native NS2/3 peptide substrate | AID 1964103 | Potency, µM (titrated, usually from 51 µM), without a hit: at the top dose activity change, negative = inhibition, most hits filed as inhibitors | shares compounds with nsP2pro primary | Purified CHIKV nsP2 protease, endogenous NS2/3 peptide cleavage | hit rate 34% among 410; further: nearly all actives have a fitted effect of over 55% in size
Papain cs = selectivity counter-screen for CHIKV nsP2 protease inhibitors: papain | shares compounds with nsP2pro primary | purified papain protease activity, enzymatic inhibition | Potency, µM (highest dose often 51 µM), without a hit: top-dose activity change, negative = inhibition, hits mostly inhibitors | hit rate 5% among 410
nsP2pro confirm = CHIKV nsP2 protease inhibition, confirmatory qHTS | shares compounds with nsP2pro primary | CHIKV nsP2 protease enzymatic activity, qHTS | Potency, µM (top dose mostly 25.5 µM), for inactives: at the highest dose activity change, negative = inhibition, most hits filed as inhibitors | hit rate 43% among 410; further: nearly all actives have a fitted effect of over 75% in size
HCV NS3 4A cs = inhibits HCV NS3/4A protease in an nsP2pro selectivity counterscreen; hit rate 20% among 410; AID 1964106; Potency, µM (titrated, usually from 50.9 µM), actives largely listed as inhibitors; shares compounds with nsP2pro primary; HCV NS3/4A protease biochemical counterscreen; further: nearly all actives have a fitted effect of over 55% in size
Starred values were filed as active, the others as inactive; [ ] = dose if it differs, or a comment. The entries come from a sample that favours hits as a whole. The call rests on the fitted dose curve. On the % scale 0 is the no-effect control and ±100 the full control effect; potency means the concentration at half of the fitted maximal effect.

What do the screens show for `Cc1ccc(S(=O)(=O)Nc2ccncc2C(=O)Nc2nc(-c3ccccc3)cs2)cc1`?
nsP2pro primary: 4%

How did CC1(C)CN(C(=O)COc2ccccc2)CC(=O)N(Cc2ccccc2)C1 do in these assays?
nsP2pro primary: -12%

What do the screens show for `Cn1cnc(S(=O)(=O)Nc2cnccc2C(=O)Nc2nc(-c3ccccc3)cs2)c1`?
nsP2pro primary: inactive

How did Cc1ccc(OCCn2c(CCNC(=O)c3ccc(Cl)cc3)nc3ccccc32)cc1 do in these assays?
nsP2pro primary: -9%

What do the screens show for `O=C(CC[C@H]1NC(=O)c2ccccc2NC1=O)Nc1nc(-c2cccnc2)cs1`?
nsP2pro primary: inactive

Results for Nc1ccc(CNc2ccc([S+](=O)([O-])Nc3nccs3)cc2)c(O)c1 ?
nsP2pro primary: inactive

How did C[C@@H](Nc1ncnc2[nH]c(-c3ccc(O)cc3)cc12)c1ccccc1 do in these assays?
nsP2pro primary: 44%

What do the screens show for `COC(=O)C1=COC(OC2OC(CO)C(O)C(O)C2O)C2C(COC(=O)/C=C/c3ccc(O)cc3)C(O)C(O)C12` (stereo not given)?
nsP2pro primary: 28%[10 µM]

Results for CCCCCCCCC=CCCCCCCCC(=O)NCCOC(=O)CC(C(=O)O)S(=O)(=O)O (stereo not given) ?
nsP2pro primary: 13%

Results for CC(C)c1nn2c(=O)cc(COC(=O)c3ccco3)nc2s1 ?
nsP2pro primary: 13µM*

Results for C[S+](CC[C@H](N)C(=O)O)C[C@H]1O[C@@H](n2cnc3c(N)ncnc32)[C@H](O)[C@H]1O (stereo not given in full) ?
nsP2pro primary: 1%

How did CC(O)C(CO)NC(=O)C1CSSCC(NC(=O)C(N)Cc2ccccc2)C(=O)NC(Cc2ccccc2)C(=O)NC(Cc2c[nH]c3ccccc23)C(=O)NC(CCCCN)C(=O)NC(C(C)O)C(=O)N1 (stereo not given) do in these assays?
nsP2pro primary: 72%[10 µM]

What do the screens show for `Cc1ccc(S(=O)(=O)Nc2cc(SCC(=O)O)c(O)c3ccccc23)cc1[N+](=O)[O-]`?
nsP2 cell sec: inconclusive; NSP2 full ctr: 4.1µM*; Furin counterscr: -9%; nsP2 NS23 pep: 2.6µM*; Papain cs: 18µM*; nsP2pro confirm: 0.9µM*; HCV NS3 4A cs: inactive

Results for Fc1ccc(-c2noc(CCCCSc3nnc(-c4cccc5ccccc45)o3)n2)cc1 ?
nsP2pro primary: -5%

Results for O=[S+]([O-])(Nc1nccs1)c1ccc(NCc2cc(Cl)cc(Br)c2O)cc1 ?
nsP2pro primary: inactive

How did O=C(O)c1cccc(O)c1O do in these assays?
nsP2pro primary: -21%

How did Nc1nc(O)c(C2=C3C(=Nc4ccccc43)C(=O)NCC2)[nH]1 do in these assays?
nsP2pro primary: inconclusive; nsP2 cell sec: 6%; NSP2 full ctr: -3%; Furin counterscr: -9%; nsP2 NS23 pep: -12%; Papain cs: -14%; nsP2pro confirm: -21%; HCV NS3 4A cs: inactive

How did O=C(O)c1ccnc2cc(C(OCCN3CCC(F)(F)CC3)c3ccccc3Cl)[nH]c12 (stereo not given) do in these assays?
nsP2pro primary: 7%

Results for Cc1cccc(N2CCN(S(=O)(=O)c3ccc(F)c(C(=O)Nc4cccc(Cl)c4C)c3)CC2C)c1 (stereo not given) ?
nsP2pro primary: -6%

How did CN1CC(=O)N(C2CCCCC2)Cc2c(NCCO)ncnc21 do in these assays?
nsP2pro primary: -3%[39.2 µM]

What do the screens show for `COc1ccc(OC)c(N2C(=O)C(Cl)=C(N3CCCCC3)C2=O)c1`?
nsP2pro primary: inconclusive; nsP2 cell sec: -11%; NSP2 full ctr: 16µM*; Furin counterscr: -7%; nsP2 NS23 pep: inconclusive; Papain cs: -18%; nsP2pro confirm: 7.1µM*; HCV NS3 4A cs: inactive

What do the screens show for `Cc1[nH]cnc1CN1CCc2c(c3ccccc3n2C)C1=O`?
nsP2pro primary: -12%

How did CC1=C2C[C@@]3(C)C(CCC[C@@H]3C)C(O)C2OC1=O (stereo not given in full) do in these assays?
nsP2pro primary: 9.9µM*; nsP2 cell sec: -11%; NSP2 full ctr: 13µM*; Furin counterscr: -2%; nsP2 NS23 pep: inconclusive; Papain cs: inconclusive; nsP2pro confirm: 7.1µM*; HCV NS3 4A cs: inactive

How did Cn1c(CNc2cccc(C(=O)NCc3ccccc3C(F)(F)F)c2)nnc1-c1ccncc1 do in these assays?
nsP2pro primary: 7%

How did Cc1ccc(NC(=O)N2CCc3c(c4ccccc4n3CC3CC3)C2)cc1 do in these assays?
nsP2pro primary: -10%

What do the screens show for `COc1ccc(OC)c(NC(=O)CN2C(=O)c3ccccc3Sc3ccc(C(=O)N4CCCC4)cc32)c1`?
nsP2pro primary: -5%

How did CC(=O)c1ccc(N2CCN(S(=O)(=O)c3ccc4c(c3)CCCN4C(C)=O)CC2)cc1 do in these assays?
nsP2pro primary: -7%

Results for Cc1nn2c(c1-c1ccccc1[S+](C)(=O)[O-])N(CCCc1ccccc1)CCC2 ?
nsP2pro primary: -8%[39.2 µM]
